Assay results from the supplement of paper PMC12636033.
± gives the standard deviation of the averaged measurements. Over roughly 33,000 sequences, “E-score (rank enrichment, -0.5 to 0.5)” has its median near -0.0043; the highest 2% begin near 0.24. The sample holds the highest values, similar sequences and a random draw of the others, so the mix is not that of the screen.

test system: 2Sp-muMax20 (muMax20 with two 2,6-bis(methyl)pyridine Cys staples); assay: PBM 8-mer E-score (E-score (rank enrichment, -0.5 to 0.5)); higher = stronger preferential binding
Procedure: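 Protein binding microarray (universal PBM chip covering all 10-mers in fixed probe flanks) with chemically synthesized human Max(13-93) bHLH-LZ analogs (not full-length Max) bearing noncanonical residues (hArg, Tha, Aib, Nle at 65) and aromatic Cys staples. Read-out per 8-mer (and its reverse complement): E-score (rank-based enrichment, -0.5 to 0.5) and Z-score of median probe intensity.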

Row | Sequence | PBM 8-mer E-score
1 | ATTACTAG | -0.00656 ± 0.053
2 | GATAGGGC | 0.081 ± 0.019
3 | AGAGGGCT | -0.00447 ± 0.07
4 | TATTATCA | 0.122 ± 0.025
5 | CGATATAA | 0.24 ± 0.0019
6 | CAGCTTGG | -0.0934 ± 0.012
7 | TACATAAA | 0.229 ± 0.018
8 | GAATTGGC | 0.0412 ± 0.066
9 | GATAACTA | 0.245 ± 0.029
10 | CCACTATA | 0.183 ± 0.0029
11 | CGCCGCCC | 0.00789 ± 0.052
12 | ATACATTC | 0.2884 ± 0.0017
13 | TAGACCCA | 0.282 ± 0.061
14 | CCGAAGCC | -0.258 ± 0.035
15 | CGGAATAC | -0.144 ± 0.035
16 | ATGGTATA | 0.238 ± 0.028
17 | ACCACCCC | 0.0435 ± 0.03
18 | CGGGCCCG | -0.0343 ± 0.1
19 | ACCCCACA | 0.239 ± 0.02
20 | AGTTAATA | 0.138 ± 0.027
21 | CCCAATTA | 0.203 ± 0.057
22 | TCCGATAA | -0.23 ± 0.14

Row | Sequence | PBM 8-mer E-score
23 | ACCACCCG | -0.146 ± 0.077
24 | CAGAGGCC | -0.0446 ± 0.062
25 | AACATAAC | 0.278 ± 0.052
26 | AACGCGCA | 0.0173 ± 0.051
27 | ATGTTTAC | 0.243 ± 0.073
28 | AGTGAATA | -0.07056 ± 0.00064
29 | ATCCCCTC | 0.215 ± 0.038
30 | CGATCCTC | -0.0245 ± 0.032
31 | AGATGTTG | -0.146 ± 0.015
32 | CCATAATA | 0.161 ± 0.054
33 | ATAAAAGG | 0.0278 ± 0.023
34 | ATTTGGGC | 0.119 ± 0.05
35 | CAGGAACC | -0.307 ± 0.049
36 | AAATAACA | 0.182 ± 0.057
37 | CTACCGGA | -0.147 ± 0.0082
38 | TATAAAAA | 0.307 ± 0.015
39 | AACTAGCT | -0.0509 ± 0.098
40 | GCACATCC | 0.0732 ± 0.072
41 | GATCTTCC | -0.219 ± 0.038
42 | AAAATGAG | 0.267 ± 0.012
43 | ACTAAATC | -0.0199 ± 0.085
44 | CCGTGGGC | -0.2115 ± 0.0018

Row | Sequence | PBM 8-mer E-score
45 | ACGTTACT | 0.097 ± 0.078
46 | GAAATGCA | 0.135 ± 0.11
47 | GCACGTCC | -0.107 ± 0.035
48 | ATTAATGA | 0.276 ± 0.074
49 | ATTGTCTC | -0.126 ± 0.07
50 | ATTGTACA | 0.26 ± 0.016
51 | TAGCGCTA | -0.00743 ± 0.0017
52 | GACCCGCC | 0.106 ± 0.0061
53 | AGGTGGAT | -0.1057 ± 0.00054
54 | GCACAACC | -0.26 ± 0.11
55 | CAACCAAC | -0.132 ± 0.022
56 | TCGGTTAA | -0.144 ± 0.038
57 | GTTGATTA | 0.25 ± 0.057
58 | TGACCTCA | -0.183 ± 0.016
59 | AACATGCT | 0.126 ± 0.0074
60 | ATAGTTGA | 0.121 ± 0.077
61 | CTAACTAA | 0.0344 ± 0.032
62 | ATAATGTA | 0.261 ± 0.054
63 | ACCCTCCT | -0.0498 ± 0.0072
64 | TCGTGAAA | -0.115 ± 0.084
65 | ATATTAGG | 0.297 ± 0.029
66 | AATGATAG | 0.176 ± 0.039

Row | Sequence | PBM 8-mer E-score
67 | CATTACCC | 0.0244 ± 0.022
68 | GAGTCAAA | -0.0157 ± 0.11
69 | AGATATGG | 0.168 ± 0.027
70 | ATATAAAA | 0.3008 ± 0.00046
71 | ATATCCCG | 0.0776 ± 0.056
72 | CCTGCCAC | -0.0854 ± 0.043
73 | ATCCAGTG | -0.0872 ± 0.065
74 | CATGGGTA | 0.072 ± 0.066
75 | CTACACTA | 0.111 ± 0.081
76 | ATAACAAT | 0.244 ± 0.022
77 | AACATGCA | 0.205 ± 0.17
78 | CTCCTCTA | -0.151 ± 0.013
79 | CTAAGGTC | -0.029 ± 0.12
80 | GACTTTGA | 0.147 ± 0.062
81 | AGTAATAT | 0.25 ± 0.05
82 | CCCGTGTC | -0.204 ± 0.024
83 | ACTAGCAC | 0.0515 ± 0.15
84 | AGGATCAC | 0.0434 ± 0.0027
85 | CAGCTGGC | 0.00279 ± 0.062
86 | CCAGCAGA | -0.0671 ± 0.018
